# Bioassay records (PubChem BioAssay)
# This is a sample that favours compounds with a hit; in the whole collection about 7.5% have one here.
# SMN2 splice up – qHTS Assay for Enhancers of SMN2 Splice Variant Expression | HEK293 SMN2-luciferase splicing reporter, luminescence, 30-36 h | hit rate 2.8% among 210,000 | Potency, µM (series often up to 46.1 µM), without a hit: at the top dose activity change, positive = activation, hits mostly activators; note: % of control where 0% means no effect; nearly all actives have a fitted effect of over 55% in size
#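 qHTS luciferase splicing reporter: luminescence rises when SMN2 exon 7 is included in transfected HEK293 cells. Compound exposure lasted 30-36 h at 37C, with 4.5 mM final sodium butyrate as control, followed by a ONE-Glo read.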
# NPC1 prom act – qHTS Assay for NPC1 Promoter Activators | hit rate 2.4% among 320,000 | Huh7 NPC1 promoter luciferase reporter, 24 h | Potency, µM (top dose mostly 9.22 µM), without a hit: at the highest dose activation, usual class: activators; note: % of control where 0% means no effect; nearly all actives have a fitted effect of over 60% in size
#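 NPC1 promoter–luciferase Huh7 cells; 24 h compound; luminescence.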
# Rab9 promoter act – qHTS Assay for Rab9 Promoter Activators; AID 485297, 2010; hit rate 2.8% among 320,000; Huh7 Rab9 promoter-luciferase reporter, luminescence, 24 h; Potency, µM (titrated, usually from 9.22 µM), without a hit: at the top dose activation, negative = inhibition, hits mostly activators; note: % of control where 0% means no effect; nearly all actives have a fitted effect of over 60% in size
#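 Huh7 reporter line, Rab9 promoter upstream of luciferase. Compound exposure 24 h at 37 °C in reduced-serum medium with 10% FBS. Read-out: luminescence.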
# FLuc modulator – qHTS profiling assay for firefly luciferase inhibitor/activator using purifed enzyme and Km concentrations of substrates (counterscreen for miR-21 project); Potency, µM (doses to about 57.5 µM), for inactives: top-dose activity change, negative = inhibition, usual class: inhibitors; hit rate 6.9% among 360,000; purified FLuc, Km substrates, luminescence inhibition; AID 588342, 2011; Luciferin 4-monooxygenase (Photinus pyralis), P08659;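 note: plate controls were vehicle for no effect and reference inhibitor for full effect; nearly all actives have a fitted effect of over 55% in size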
# Target sequence (P08659 whole entry, looked up): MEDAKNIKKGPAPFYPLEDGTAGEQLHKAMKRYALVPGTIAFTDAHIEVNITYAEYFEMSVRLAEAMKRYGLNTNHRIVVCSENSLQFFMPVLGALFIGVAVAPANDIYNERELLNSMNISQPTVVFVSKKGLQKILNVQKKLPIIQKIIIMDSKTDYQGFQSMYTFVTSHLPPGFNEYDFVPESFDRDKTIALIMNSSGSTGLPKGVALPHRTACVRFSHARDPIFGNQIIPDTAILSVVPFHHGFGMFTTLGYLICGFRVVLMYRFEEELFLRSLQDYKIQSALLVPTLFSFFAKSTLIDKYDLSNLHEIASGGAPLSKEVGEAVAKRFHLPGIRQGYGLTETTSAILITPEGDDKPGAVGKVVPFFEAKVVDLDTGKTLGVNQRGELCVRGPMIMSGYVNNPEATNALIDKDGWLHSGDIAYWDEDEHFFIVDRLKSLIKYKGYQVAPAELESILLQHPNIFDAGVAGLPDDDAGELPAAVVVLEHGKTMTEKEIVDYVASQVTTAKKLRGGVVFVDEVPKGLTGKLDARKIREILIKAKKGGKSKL
#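 Purified P. pyralis luciferase, 10 nM final, with Km-level 10 uM D-luciferin and 10 uM ATP in 50 mM Tris acetate pH 7.5, 10 mM Mg acetate, 0.01% Tween-20, 0.05% BSA; 6-point qHTS titration about 60 µM downward; luminescence read.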
# ELG1 genotox – qHTS screen for small molecules that induce genotoxicity in human embryonic kidney (HEK293T) cells expressing luciferase-tagged ELG1; HEK293T ELG1-luciferase reporter, luminescence, 16 h; Potency, µM (highest dose often 46 µM), for the others: at the highest dose activity change, positive = activation, usual class: activators; hit rate 1.3% among 330,000; AID 504466, 2011; note: % of control where 0% means no effect; nearly all actives have a fitted effect of over 60% in size
#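 HEK293T cells expressing luciferase-tagged ELG1 were treated with compound or DMSO for 16 hr at 37°C. Luciferase activity was then read after 30 min with ONE-Glo at room temperature; rising signal flags genetic stress.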
# Luc counter – Counterscreen for Luciferase (Kinase-Glo TM) Inhibition; hit rate 0.28% among 200,000; Luciferin 4-monooxygenase (Photuris pensylvanica), Q27757; Potency, µM (highest dose often 38.3 µM), for inactives: top-dose activity change, negative = inhibition, actives largely listed as inhibitors; Kinase-Glo luciferase, ATP luminescence, 8 min; note: % is set by controls: 0 for no effect and ±100 for the full control effect; nearly all actives have a fitted effect of over 60% in size
#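 Compound is pinned into ATP-containing buffer (10 uM ATP, imidazole pH 7.2, 7 mM MgCl2). Kinase-Glo luciferase reagent is then added. Light output is recorded following an 8-min room-temperature incubation.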
# * = called active by the depositor; u = inconclusive; x = no result given; [ ] = dose if it differs, or a comment. Calls come from the whole dose curve; as a rule, active = well fitted curve in the direction sought with a large enough effect; inconclusive = small, poorly fitted or top-dose-only effect, or another doubt; inactive = no such curve, though single readings can be large; an effect the other way counts as inactive or inconclusive. Potency is the fitted concentration of half-maximal effect.
SMILES,SMN2 splice up,NPC1 prom act,Rab9 promoter act,FLuc modulator,ELG1 genotox,Luc counter
O=C(Nc1ccc(NC(=O)C23CC4CC(CC(C4)C2)C3)cn1)c1ccco1,31.5%,1µM*,21.8%,6.01µM*,2.31µM*,-7.2%
COC(=O)CCC(=O)c1oc2ccccc2c1NC(=O)CCCN1C(=O)c2ccccc2C1=O,-19.4%,6.4%,4.3%,-3.5%,-0.7%,-2.1%
c1ccc(CCNc2ncnc3c2cnn3-c2ccccc2)cc1,11.2µM*,3.16µM*,1.58µM*,6.75µM*,u,1.9%
O=c1c(N2CCN(c3cccc(C(F)(F)F)c3)CC2)csc2ccccc12,x,x,x,0.0%,x,x
CC(=O)Nc1ccc(S(=O)(=O)Nc2cccc(-c3ccc(N4CCC(C)CC4)nn3)c2)cc1,x,x,x,0.536µM*,x,x
O=C1C2C3C=CC(C3)C2C(=O)N1c1ccc(-c2nc3ccccc3o2)cc1 (stereo not given),12.6µM*,1.41µM*,1.41µM*,2.69µM*,1.84µM*,-3.9%
N#C/C(=N\Nc1ccc(Cl)cc1)C(N)=S,x,-10.6%,-13.8%,19µM*,-15.7%,x
CCC(C)c1ccccc1N1CC(C(=O)N(C)CC(=O)Nc2cccc(F)c2)CC1=O (stereo not given),x,-1.0%,-1.0%,1.6%,-1.4%,x
CCc1nnc(NS(=O)(=O)c2ccc(N/C=C\C(=O)c3ccc4ccccc4c3)cc2)s1,-5.5%,1.3%,-8.3%,u,5.6%,0.0%
Clc1ccc(/C=N/Nc2ccccn2)cc1,x,u,3.16µM*,6.75µM*,u,-16.8%
Cc1cc(C)n(-c2ccc(Cl)c(C(=O)O)c2)n1,x,-2.1%,-6.9%,19µM*,9.6%,-3.2%
O=C(Nc1ccccc1)c1cc2c(-c3ccccc3)nn(-c3ccccc3)c2s1,2.4%,x,x,-0.1%,x,x
c1ccc2c(c1)Cn1c-2nc2ccccc21,10µM*,1.41µM*,1.12µM*,6.01µM*,u,11.2µM*
COc1ccc(/C=N/NC(N)=S)cc1,x,0.8%,1.3%,u,5.2%,x
O=C(c1ccco1)N1CCC2(CC1)CN(c1ccccc1)C2,-36.6%,x,x,x,x,-2.7%
CCS(=O)(=O)Nc1cccc(-c2ccc3nnc(C)n3n2)c1,163.3%,-6.3%,1.6%,3.5%,u,2.7%
Cc1cc(N2CCN(C3CCCC3)CC2)n2ncc(-c3ccccc3)c2n1,-4.4%,25.8%,7.4%,u,u,-0.9%
CC(C)C(=O)Nc1ccc(-c2nc3ccccc3c(=O)o2)cc1,x,8.9%,2.6%,0.301µM*,-1.1%,-9.4%
O=C(O)COc1cccc(/C=C2/SC(=S)N(Cc3ccccc3)C2=O)c1,x,2.6%,-1.3%,u,-7.9%,x
Cc1[nH]c2ccccc2c1N=Nc1cccc(C(=O)O)c1,12.6µM*,3.16µM*,2.24µM*,10.7µM*,18.7%,5.2%
O=c1[nH]n(-c2ncnc3c2cnn3-c2ccccc2)c(=O)c2ccccc12,-3.2%,-2.6%,5.1%,13.5µM*,-0.4%,0.2%
CCc1ccc(N2C(=O)CS(=O)(=O)C23C(=O)N(Cc2ccccc2)c2ccccc23)cc1 (stereo not given),x,x,x,-8.5%,x,x
CCOC(=O)N1N=C(c2ccc(C)cc2)CC1(O)C(F)(F)F (stereo not given),20.8%,0.891µM*,0.708µM*,5.36µM*,u,4.7%
COc1cccc(-c2cc(=O)c3ccccc3o2)c1N,11.2µM*,2.31µM*,2.06µM*,x,x,-9.3%
C/C(=N/NS(=O)(=O)c1ccc(Cl)cc1)c1cccc(NC(=O)c2ccc(Cl)cc2Cl)c1,7.9%,-0.4%,4.4%,16.9µM*,0.1%,-1.9%
SMILES,SMN2 splice up,NPC1 prom act,Rab9 promoter act,FLuc modulator,ELG1 genotox,Luc counter
COc1ccc2c(c1)c(/C=N/Nc1ccc(C(=O)O)cc1)c(C)n2C,x,u,23.0%,4.78µM*,u,x
O=C1c2ccccc2CCCC12N=NCC2c1cccc2ccccc12 (stereo not given),-29.1%,-5.1%,1.1%,-0.7%,-6.2%,-1.8%
CCc1ccc(NC(=O)C(=O)c2ccccc2NC(C)=O)cc1,x,1.58µM*,2.82µM*,u,u,x
CCC(C)(C(=O)NC1CCCC1)N(C(=O)c1ccccn1)c1ccccc1 (stereo not given),-14.6%,-5.9%,-0.9%,-1.7%,0.5%,-3.5%
CCn1c(-c2cc(-c3ccccc3OC)nc3ccccc23)n[nH]c1=S,19.8%,-1.2%,-0.3%,0.9%,-8.3%,4.3%
Cc1ccc(N=Cc2cccc(O)c2O)c(C)c1,21.1%,1.4%,8.8%,u,-1.6%,-15.2%
Cc1c(Cl)ccc2sc(N3CCN(C(=O)C4CC4)CC3)nc12,x,x,x,-16.7%,x,x
O=C(CCN1C(=O)/C(=C\C=C\c2ccccc2)SC1=S)Nc1cccc(C(=O)O)c1,x,3.16µM*,u,0.953µM*,u,x
Cc1cccnc1Nc1nc(-c2ccc(O)cc2O)cs1,x,u,3.16µM*,15.1µM*,u,x
C=CC1=C2C=C(C3CC3)N(CCCOC(C)C)C=C2C(=O)C(C)(OC(=O)c2ccco2)C1=O (stereo not given),0.3%[9.22 µM],x,x,x,x,-2.1%[7.66 µM]
COc1ccc(-c2cn3nc(SCC(=O)Nc4cc(C)cc(C)c4)ccc3n2)cc1,x,x,x,3.79µM*,x,x
O=C(NNC(=O)C1CC1)c1ccccc1[N+](=O)[O-],x,-5.7%,-6.7%,-0.4%,-0.3%,x
CCOc1ccc(NC(=O)c2cccc(NC(=O)c3ccccc3)c2)cc1,x,u,29.8%,u,4.8%,x
Cc1cc(C(=O)C(C)OC(=O)c2ccc(NC(=O)CC#N)cc2)c(C)n1-c1ccccc1 (stereo not given),x,0.6%,-3.3%,16.9µM*,29.5%,x
Cc1cc(C)cc(NC(=O)Cn2c3ncccc3c(=O)n2-c2ccc(C)c(C)c2)c1,x,x,x,1.6%,x,x
Cc1cc(C(=O)CSc2cccc[n+]2[O-])c(C)n1-c1ccc(Br)cc1,-41.9%,26.4%,23.9%,15.1µM*,u,-1.2%
O=C(O)c1ccccc1N/N=C/c1cc(Br)cc(Br)c1O,x,1.58µM*,1.41µM*,7.57µM*,u,x
Clc1ccc(-c2cccs2)nn1,6.3%,-1.3%,28.5%,0.6%,15.7%,2.3%
